Reference: PubChem BioAssay AID463173 (ICCB-Longwood Screening Facility, Harvard Medical School, 2010)
The campaign covered roughly 52,000 compounds. About 4,300 (8.3%) were called active. This is one part of a sample in which actives are shown more often than they occur. A number with no mark means an inactive call. Cut-off read from the data, not from the text of the source: active = survival mostly below about 52% (no sharp cut-off); inactive = mostly above about 56%.

test system: DeltatarO mutant; assay: S. aureus survival, RN4220 and DeltatarO strains – OD600, teichoic acid synthesis inhibitors, primary screen (AID 463173); conditions: S. aureus RN4220 wild type/DeltatarO growth, OD600, 18 h, stronger effect = lower value, screened at 18.75 µg/mL (by protocol)

Row | Compound | survival
1 | CCOC(=O)c1ccccc1NC(=O)Cn1c(=O)n(Cc2nc(-c3ccccc3)no2)c(=O)c2ccccc21 | 72%
2 | COc1ccc(C2c3c(oc4ccc(F)cc4c3=O)C(=O)N2Cc2ccc3c(c2)OCO3)cc1 (stereo not drawn) | 59%
3 | CCN1CCN(c2ncc3c(n2)CCN(Cc2cc(F)cc(F)c2)C3)CC1 | 90%
4 | CCC(Oc1ccccc1-c1nnc(-c2ccccc2)o1)C(=O)Nc1ccc(C(C)=O)cc1 (stereo not drawn) | 112%
5 | CCCn1c2ccccc2c2cnn(CC(=O)NC(CCSC)C(=O)OC)c(=O)c21 (stereo not drawn) | 124%
6 | CCOC(=O)c1c(S(=O)(=O)N2CCC(C(=O)Nc3ccc(OCC)cc3)CC2)c(C)n(C)c1C | 99%
7 | Cc1cc(NC(=O)c2ccc(NC(=O)C(C)C)cc2)no1 | 72% (active)
8 | Cc1ccc(NC(=O)CCn2nc(C)c3c(C)n(-c4ccccc4)nc3c2=O)cc1Cl | 117%
9 | Cc1ccc(OCCn2cc(C(=O)C3CCCCC3)c3ccccc32)cc1 | 3% (active)
10 | Cc1ccc(NC(=O)Cn2c(=O)n(Cc3nc(-c4ccccc4)no3)c(=O)c3cc4c(cc32)OCO4)cc1C | 77%
11 | CCCn1c(=O)c2sccc2n2c(CCCC(=O)Nc3ccc(Oc4ccccc4)cc3)nnc12 | 88%
12 | CC1C(=O)CCNC1c1ccccc1 (stereo not drawn) | 65%
13 | CC(C)c1ccc(NS(=O)(=O)c2ccc3[nH]cc(C(=O)N4CCCC4)c(=O)c3c2)cc1 | 76%
14 | Cn1nnnc1SCCCNCc1ccccc1OCc1ccc(Cl)cc1 | 66%
15 | CCS(=O)(=O)c1ncc(N(Cc2ccco2)Cc2ccccc2F)c(C(=O)Nc2cccc(Cl)c2)n1 | 60%
16 | CCOC(=O)c1ccc(NC(=O)Cn2nnc(-c3ccc(C(F)(F)F)cc3)n2)cc1 | 87%
17 | CCc1ccc(NS(=O)(=O)c2ccc3[nH]cc(C(=O)NCc4ccc(C)cc4)c(=O)c3c2)cc1 | 65%
18 | O=C(NCc1ccccc1)N(Cc1nc2ccccc2c(=O)[nH]1)C1CCCC1 | 52% (active)
19 | CCOC(=O)N1CCC(NC(=O)c2cnn(-c3ccc(C)cc3C)c2C2CCN(C(=O)OC(C)(C)C)CC2)CC1 | 124%
20 | Cc1ccc(N2C(=O)C(CC(=O)Nc3ccc(F)cc3)N(Cc3ccc4c(c3)OCO4)C2=O)cc1 (stereo not drawn) | 70%
21 | CCc1ccc(CN(Cc2ccco2)C(=O)c2ccc(C)cc2)cc1 | 41% (active)
22 | O=C(NCc1ccccc1)c1cc2ccc3cccnc3c2[nH]1 | 80%

Row | Compound | survival
23 | COc1cc(NC(=O)C(CCS(C)(=O)=O)N2Cc3ccccc3C2=O)cc(OC)c1OC (stereo not drawn) | 55%
24 | Cc1ccccc1CNC(=O)c1ccc2nc(SCc3ccc(F)cc3)n(C)c2c1 | 60%
25 | COC(=O)CN1C(=O)CSc2ccc(S(=O)(=O)Nc3ccc(F)c(Cl)c3)cc21 | 83%
26 | Cc1ccc(NC(=O)c2cc(S(=O)(=O)NCCC3=CCCCC3)ccc2F)cc1C | 20% (active)
27 | COc1ccc(OCC(=O)NCCS(=O)(=O)N2CCN(c3cccc(Cl)c3)CC2)cc1 | 85%
28 | COc1ccccc1-n1c(=O)c2c3c(sc2n(Cc2ccccc2F)c1=O)CN(C(C)=O)CC3 | 120%
29 | CCOc1ccccc1C(=O)N1CC(=O)Nc2ccc(Cl)cc2C1c1ccccc1 (stereo not drawn) | 73%
30 | Cc1nn(CCC(=O)NCc2ccc(Cl)cc2)c(=O)c2nn(-c3ccccc3)c(C)c12 | 0% (active)
31 | Cc1cccc(C)c1-n1ncc(C(=O)NCCCN2CCC(C)CC2)c1C1CCN(C(=O)OC(C)(C)C)CC1 | 91%
32 | Cc1ccc(-c2nc3cc(NC(=O)c4cc5ccccc5o4)ccc3o2)cc1Cl | 139%
33 | COc1ccc(-c2nc3ccccc3o2)cc1NC(=O)c1cccnc1 | 45% (active)
34 | CCOC(=O)c1sc(NC(=O)C2c3ccccc3Oc3ccccc32)c(C(=O)OCC)c1C | 124%
35 | Cc1cn(S(=O)(=O)c2ccc(F)c(Cl)c2)cn1 | 91%
36 | CCN1C(=O)c2ccccc2Sc2ccc(NC(=O)Nc3cc(C)cc(C)c3)cc21 | 67%
37 | Cc1ccc(S(=O)(=O)N2CCc3cc(C(=O)Nc4ccc(C)c(C)c4)ccc32)cc1 | 60%
38 | O=CN1CCN(C(=O)c2ccc(F)cc2)CC1 | 78%
39 | Cc1ccc(CNC(=O)CSc2nc3ccccc3nc2Cc2ccc(C)cc2)cc1 | 71%
40 | COc1ccc(-n2nc(C(=O)Nc3ccccn3)c3c4ccccc4n(C)c3c2=O)cc1 | 72%
41 | COc1ccc(C2Nc3ccccc3-c3nnc(SC)nc3O2)cc1C (stereo not drawn) | 67%
42 | Cc1ccc(Cl)cc1N1CCN(c2ncnc3onc(C)c23)CC1 | 52% (active)
43 | CCOc1cccc(NC(=O)CSc2ncc(-c3ccc(Cl)cc3)[nH]2)c1 | 39% (active)
44 | Cc1ccc(CNC(=O)Cn2c3ncccc3c(=O)n2-c2ccccc2)cc1 | 81%

Row | Compound | survival
45 | CCN(C(=O)CSc1nc2ccccc2n1CC(=O)N1CCCC(C)C1)c1ccccc1 (stereo not drawn) | 109%
46 | CCOc1ccc(-n2c(=O)c3c(C)c(C)sc3n(Cc3ccccc3C)c2=O)cc1 | 85%
47 | COc1ccc(Cl)cc1NC(=O)c1nn(C)c2c1CS(=O)(=O)c1ccccc1-2 | 53%
48 | COc1ccc(N2CCN(S(=O)(=O)CCNC(=O)c3ccc(OC(C)C)cc3)CC2)cc1 | 78%
49 | Cc1cccc(NC(=O)c2cc(S(=O)(=O)N3CCc4ccccc43)ccc2F)c1C | 65%
50 | CN(C)c1ccc(CNC(=O)CCn2c(=O)c3cccn3c3ccc(F)cc32)cc1 | 57%
51 | COc1ccc(-c2c(C)nn3c(C(F)(F)F)cc(-c4ccccc4)nc23)cc1OC | 57%
52 | COc1ccc(-c2nc3ccccc3s2)cc1NC(=O)c1cc2ccccc2o1 | 38% (active)
53 | Cc1cc(OC(C)C(=O)N(Cc2ccc(N(C)C)cc2)Cc2ccco2)ccc1Cl (stereo not drawn) | 67%
54 | Cc1nc2nc(SCC(=O)NCCc3ccc(Cl)cc3)nn2c(C)c1Cc1ccccc1Cl | 99%
55 | CCOc1ccc(C2C(=O)N(C3CCCCC3)CC(=O)N2C2CCCC2)cc1OC (stereo not drawn) | 71%
56 | CCOC(=O)c1ccccc1NC(=O)Cn1c(=O)n(-c2ccc(CC)cc2)c(=O)c2c(C)c(C(=O)N(C)C)sc21 | 0% (active)
57 | CCOC(=O)c1c(NC(=O)C2c3ccccc3Oc3ccccc32)sc(C)c1C | 12% (active)
58 | COC(=O)CNC(=O)C1CCN(c2nc(C)cc(-c3ccccc3)n2)CC1 | 96%
59 | Cc1ccc(N2CC3=C(C2=O)C(c2ccc(Br)cc2)NC(=O)N3C)cc1 (stereo not drawn) | 74%
60 | CCN(CC)C(=O)Cn1nnc2sc(-c3ccccc3)cc2c1=O | 56%
61 | CCCCOc1ccc(C(=O)N(Cc2ccc(C(C)C)cc2)C2CCS(=O)(=O)C2)cc1 (stereo not drawn) | 22% (active)
62 | CC(C)NC(=O)c1ccc(CSc2nc3ccncc3n2Cc2cccc(F)c2)cc1 | 77%
63 | CCOc1ccccc1NC(=O)c1c(NC(=O)C(C)Oc2cccc(Cl)c2)sc2c1CCCCC2 (stereo not drawn) | 64%
64 | CCOCCCNC(=O)c1c[nH]c2ccc(S(=O)(=O)N(C)c3ccc(Cl)cc3F)cc2c1=O | 124%
65 | CCOc1no[n+]([O-])c1-c1ccccc1 | 90%
66 | CCOC(=O)c1cc(OC(=O)c2cc(OC)c(OC)c(OC)c2)n(-c2ccccc2)n1 | 54% (active)

Row | Compound | survival
67 | COc1ccc(NC2SC(=O)N(c3ccccc3)C2=O)cc1 (stereo not drawn) | 105%
68 | CCCOc1ccc(CNC(=O)Cn2ncn3c(cc4sc(CC)cc43)c2=O)cc1 | 94%
69 | Brc1ccc(-c2csc(NN=C3CCCC3)n2)cc1 | 102%
70 | COc1ccc(C2C3C(=O)N(c4ccccc4)C(=O)C3ON2c2ccccc2)cc1 (stereo not drawn) | 106%
71 | Cc1ccc2nc(NC(=O)c3cc(=O)c4cc(Cl)ccc4o3)sc2c1 | 47%
72 | Cc1ccc2nc(NCc3ccc(F)cc3)c3nncn3c2c1 | 121%
73 | O=C(Nc1cccc(C(F)(F)F)c1)c1cccnc1NCCO | 77%
74 | Cc1ccc(CN(C(=O)COc2ccc([N+](=O)[O-])cc2)c2ccccn2)cc1 | 49%
75 | CCN(C(=O)Cn1c(=O)n(Cc2ccccc2)c(=O)c2c1c1cc(OC)ccc1n2C)c1ccccc1 | 84%
76 | COc1cc(OC)c(C(=O)NCc2nc(-c3ccccc3)no2)cc1OC | 41% (active)
77 | CCc1cccc(NC(c2ccccc2)c2nnc(-c3ccccc3F)o2)c1 (stereo not drawn) | 11% (active)
78 | O=C(Nc1ccc2nc(SCC(=O)N3CCOCC3)sc2c1)c1ccc(Br)cc1 | 83%
79 | CC1(C)CC(=O)C=C(NCC2CCNCC2)C1 | 95%
80 | CCOC(=O)c1[nH]c2ccccc2c1NC(=O)c1ccccc1F | 53%
81 | CCOC(=O)c1ccc(N2C(=O)c3n[nH]c(-c4cccs4)c3C2c2cccc(O)c2)cc1 (stereo not drawn) | -5% (active)
82 | Cc1ccc2onc(CC(=O)Nc3cc(F)ccc3F)c2c1 | 48%
83 | COc1ccc2oc(=O)c(C(=O)N3CCN(c4cc(Cl)ccc4Cl)CC3)cc2c1 | 48% (active)
84 | CCCN(CCC)CC(O)Cn1cc(/C=C/C(=O)c2ccc(OC)cc2)c2ccccc21 (stereo not drawn) | 11% (active)
85 | c1ccc(C2=NNC(c3nc4ccccc4[nH]3)C2)cc1 (stereo not drawn) | 60%
86 | Cc1ccc(Cl)cc1N1CCN(C(=O)c2cc(S(=O)(=O)N3CCCCC3)cn2C)CC1 | 83%
87 | Cc1cccc(OCC(=O)Nc2ccc(Cl)c(-c3nc4ncccc4o3)c2)c1C | 62%
88 | CN(C)CCNC(=O)Cn1c(=O)c2cccn2c2ccc(F)cc21 | 103%
